# Measured values reported in PubChem BioAssay AID2315 (National Center for Advancing Translational Sciences (NCATS), 2010).
# About 27,000 (9.3%) of roughly 290,000 compounds were called active. No stated cut-off is given here; in the data, active means inhibition mostly above about 28% (no sharp cut-off); inactive means mostly below about 43%. Only a selection was taken, and actives are over-represented in it overall.
# Experiment: A qHTS for Small Molecule Inhibitors of Shiga Toxin; further: 0% is about no effect
# Settings: Vero cells, Shiga toxin protein synthesis inhibition reporter; at 38.7 µM, stronger effect = higher value
row,Compound,inhibition
1,O=C(NCCCn1ccnc1)c1cc(-c2ccccc2)on1,146% (active)
2,CC(C)C(=O)Nc1nnc(SCC(=O)N2C(C)CCCC2C)s1 (configuration not stated),-4.35% (inactive)
3,COCCn1c(SCC(=O)Nc2cc(Cl)ccc2OC)nc2c(c1=O)SC(C)C2 (configuration not stated),4.22% (inactive)
4,N#Cc1nc(Cc2cccc3ccccc23)oc1NCc1ccc2c(c1)OCO2,12.3% (inactive)
5,COc1cccc(/C=C2\C=C(c3ccc(C)cc3)OC2=O)c1OC(C)=O,11.6% (inactive)
6,CCc1cc2c(NC(Cc3ccccc3)C(=O)O)ncnc2s1 (configuration not stated),-7.1% (inactive)
7,Cc1ccc(C(=O)NC(=S)Nc2ccc(N3CCOCC3)cc2)cc1,30% (inactive)
8,COc1ccc(/C=C2\SC(=O)N(CCC(=O)NCCCn3ccnc3)C2=O)cc1,65.3% (active)
9,Cc1cc(C)cc(OCC(=O)NNC(=O)c2cc3ccccc3oc2=O)c1,38.5% (inactive)
10,COc1ccc2c(c1OC)C(=O)N(c1ccc(O)cc1)C2,29.7% (inactive)
11,COc1cc(CNCc2ccc(OC)c3ccccc23)cc(OC)c1OC,-2.52% (inactive)
12,CC(=O)c1c(C)n(-c2ccc(C)cc2)c2ccc(O)cc12,-16.2% (inactive)
13,Cc1nn(CC(=O)Nc2ccc3c(c2)nc(CN2CCCCC2)n3C)c(=O)c2ccccc12,-8.7% (inactive)
14,O=C(CCS(=O)(=O)c1ccc(Br)cc1)NCCc1ccc(Cl)cc1,-14.4% (inactive)
15,Cc1nc(-c2ccccc2)sc1C(=O)/C=C/N(C)C,127% (active)
16,Brc1cccc(-c2nnc3n2CCC3)c1,-4.22% (inactive)
17,COC(=O)Cc1[nH]n(-c2nc3ccccc3s2)c(=O)c1C(C)=Nc1ccc(OC)cc1,38.9% (inactive)
18,Cc1c2cnn(CC(=O)NCc3ccccn3)c(=O)c2c(C)n1Cc1ccc(Cl)cc1,-4.19% (inactive)
19,O=C(CSc1nc2ccccc2[nH]1)c1cccs1,119% (active)
20,CCOc1cc(-c2noc(CCCC(=O)NC3CCCCC3)n2)ccc1OC,-9.28% (inactive)
21,COC(=O)Cn1cnc2scc(-c3ccc(C)c(C)c3)c2c1=O,-16.4% (inactive)
22,O=C(Nc1cccc(-c2cccc(Cl)c2)c1)C1CCN(C2CCC2)CC1,18.3% (inactive)
23,COc1cc2c(cc1OC)C(C(=O)NCc1ccco1)C1c3ccccc3CCN1C2=O (configuration not stated),-23.5% (inactive)
24,Cc1ccc(NC(=O)COc2ccc(/C=C3/NC(=O)NC3=O)cc2)cc1,8.39% (inactive)

row,Compound,inhibition
1,CCCCc1nc2cc(C(=O)N3CCCCC3CCO)ccc2o1 (configuration not stated),105% (active)
2,Cc1cccc(-n2c(O)c(/C=N/N3CCOCC3)c(=O)[nH]c2=S)c1,-12.5% (inactive)
3,CC1CCN(C(=O)c2ccc3c(=O)n4c(nc3c2)CCCCC4)CC1,19.9% (inactive)
4,CCOc1ccc(NC(=S)N2CCC(NC(=O)c3ccccc3)CC2)cc1,-10.8% (inactive)
5,O=C(NCc1ccccc1)C(c1ccco1)N(C(=O)c1csnn1)c1ccccc1F (configuration not stated),-4.22% (inactive)
6,Cc1nc(C)c(-c2nnc(-c3cccc(S(=O)(=O)N(C)C)c3)o2)cc1C(=O)NN,3.74% (inactive)
7,O=C(OCC(=O)c1cccs1)C1=COCCO1,98.9% (active)
8,O=C(COC(=O)c1cc2c(s1)CCCC2)NCc1ccccc1Cl,7.81% (inactive)
9,CSc1cccc(NC(=O)C2CCCN2S(=O)(=O)c2ccc3c(c2)CCC(=O)N3)c1 (configuration not stated),25.9% (active)
10,COc1ccc(OCC(=O)Nc2ccc(NC(=O)c3ccco3)c(C)c2)cc1,19.3% (inactive)
11,CCOC12CC(C)(C)CC(C)(CC3=C1C(=O)CC(C)(C)C3)C2 (configuration not stated),-2.06% (inactive)
12,O=C(CC1C(=O)NCCN1CC(c1ccccc1)c1ccccc1)NCC1CCOCC1 (configuration not stated),16.2% (inactive)
13,COc1ccc(/C=N/OCC(=O)N(Cc2ccccc2)c2ccccc2C(=O)O)cc1,-13.4% (inactive)
14,CN(C)/C=C/C(=O)c1ccccc1F,30.4% (inactive)
15,CN(Cc1ccccc1)c1nc2c(c(=O)[nH]c(=O)n2C)n1CCSc1nc2ccccc2[nH]1,-8.47% (inactive)
16,Cc1ccc(NC(=O)Cn2nnc(C(=O)NCc3ccco3)c2N)c(C)c1,-2.94% (inactive)
17,COc1ccc(C(CNC(=O)COc2ccc([N+](=O)[O-])cc2)N2CCCCC2)cc1 (configuration not stated),-4.67% (inactive)
18,CC(C)CC(=O)N/C(N)=N/c1nc2ccccc2s1,61.6% (active)
19,COc1cc(C2NC(=O)NC(c3ccccc3)=C2C(C)=O)c(Br)cc1OCC(N)=O (configuration not stated),-4.39% (inactive)
20,COc1ccccc1C(=O)COC(=O)CNS(=O)(=O)c1ccc(NC(C)=O)cc1,-27.5% (inactive)
21,COc1ccc(NC(=O)c2ccc(OC)cc2)cc1,105% (active)
22,CCCc1cc(=O)[nH]c(SCC(=O)N2C(C)CCCC2C)n1 (configuration not stated),1.9% (inactive)
23,O=C(Nc1ccc(N2CCOCC2)cc1)c1ccc2c(c1)OCO2,76.4% (active)
